Most compounds without a hit are left out; they make up all but 10% or so of the library.
CtBP-E1A inh = qHTS Assay for Inhibitors of the CtBP/E1A Interaction. CtBP / adenovirus E1A interaction (AlphaScreen). AlphaScreen GST-E1A/His-CtBP binding, 1536-well; active compounds read low. activity change, % (no concentration beside the values). 0.49% of 340,000 active. AID 651724, 2012; in the data active means activity change below about -65%; inconclusive means mostly about -30% to -63%; further: on the % scale 0 is the no-effect control and ±100 the full control effect
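AlphaScreen with 125 nM GST-E1A and 125 nM His-CtBP (5X stocks) in Tris pH 8.0, 300 mM NaCl, BSA, Tween 20, TCEP. Compounds preincubated 2 h at 37 deg C, then glutathione donor/nickel acceptor beads added for 1 h at 37 deg C in dark.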
HP1b chromo inh = HTS for Inhibitors of HP1-beta Chromodomain Interactions with Methylated Histone Tails | 0.56% of 390,000 active | Chromobox protein homolog 1 (Homo sapiens), P83916 | AID 540317, 2011 | AlphaScreen HP1-beta / biotin-H3K9me3 peptide binding | Potency, µM (titrated, usually from 114 µM), without a hit: at the top dose activity change, negative = inhibition, most hits filed as inhibitors; further: potency means the concentration at half of the fitted maximal effect; nearly all actives have a fitted effect of over 70% in size
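AlphaScreen: HP1-beta (50 nM) preformed 30 min with biotin-H3(1-18)K9me3 peptide (50 nM) in PBS pH 7.4, 0.01% Tween-20. Compound added for 30 min at RT, then streptavidin donor/nickel chelate acceptor beads (10 ug/mL) for 30 min.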
Six1-Eya2 inh = qHTS Assay for Inhibitors of the Six1/Eya2 Interaction; Homeobox protein SIX1 (Homo sapiens) + Protein phosphatase EYA2 (Homo sapiens), …; AlphaScreen GST-Six1/His-Eya2 binding, biochemical; active compounds read low; activity change, % (no concentration beside the values); 0.56% of 360,000 active; in the data active means activity change below about -65%; inconclusive means mostly about -30% to -63%; further: on the % scale 0 is the no-effect control and ±100 the full control effect
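Homogeneous AlphaScreen proximity assay pairing GST-Six1 with His-tagged Eya2 (added as 5X mix: 250 nM and 500 nM) in 50 mM Tris pH 8.0, 300 mM NaCl, 1 mM TCEP. Glutathione donor and nickel acceptor beads; 1 h, 37 °C, dark.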
G9a inh = qHTS Assay for Inhibitors of Histone Lysine Methyltransferase G9a | Histone-lysine N-methyltransferase EHMT2 (Homo sapiens), Q96KQ7 | G9a H3K9 monomethylation, AlphaScreen, 2 h | Potency, µM (titrated, usually from 102 µM), without a hit: top-dose activity, negative = inhibition, usual class: inhibitors | 8.8% of 350,000 active | AID 504332, 2011; further: potency means the concentration at half of the fitted maximal effect; on the % scale 0 is the no-effect control and ±100 the full control effect; nearly all actives have a fitted effect of over 75% in size
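Readings reflect AlphaScreen signal from monomethyl-H3K9 antibody detection. HMT at 20 nM; substrate b-H3K9 500 nM; cofactor SAM 20 uM; 2 h RT reaction; compounds tested as titrations in qHTS with 15 min preincubation.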
JMJD2A Tudor inh = qHTS Assay for Inhibitors of JMJD2A-Tudor Domain; AID 504339, 2011; 4.4% of 390,000 active; Potency, µM (top dose mostly 114 µM), inactives show top-dose activity change, negative = inhibition, actives largely listed as inhibitors; AlphaScreen JMJD2A-Tudor / H3K4me3 peptide binding; further: potency means the concentration at half of the fitted maximal effect; on the % scale 0 is the no-effect control and ±100 the full control effect; nearly all actives have a fitted effect of over 50% in size
BAZ2B block = qHTS Assay for Inhibitors of BAZ2B; AlphaScreen BAZ2B-H3K14Ac peptide displacement; Potency, µM (doses to about 114 µM), without a hit: at the highest dose activity change, negative = inhibition, hits mostly inhibitors; 4.4% of 360,000 active; AID 504333, 2011; further: potency means the concentration at half of the fitted maximal effect; on the % scale 0 is the no-effect control and ±100 the full control effect; nearly all actives have a fitted effect of over 60% in size
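Protein-peptide AlphaScreen: BAZ2B 50 nM, b-H3K14Ac 50 nM, 1x PBS pH 7.4 + 0.01% Tween-20. Preincubation 30 min RT; cpd 30 min RT (top 110 uM); beads 20 min RT, light-protected.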
* marks the source's active call; other numbers are inactive results; u = inconclusive; x = no result shown; [ ] = another dose, or the depositor's remark. Unless noted, the call rests on the fitted dose curve; in most records, active means well fitted inhibition curve with a large enough effect; inconclusive means small, poorly fitted or top-dose-only effect; inactive means no such curve, though single readings can be large or run the other way.

SMILES	CtBP-E1A inh	HP1b chromo inh	Six1-Eya2 inh	G9a inh	JMJD2A Tudor inh	BAZ2B block
Cc1ccc(-c2nc3scc(CCNS(=O)(=O)c4ccc(C)c(C)c4)n3n2)cc1	x	30%	x	2%[59 µM]	-18%	-1%
Cc1ccc(NC(=O)c2ncn(CCCN3CCN(Cc4cccc5ccccc45)CC3)n2)cc1C	u	u	-12	x	50µM*	x
CCN(CC)C(=O)c1csc(COCCO)n1	-2	x	4	x	x	x
CCOC(=O)C1CCCN(C(=O)c2[nH]c3ccccc3c2Sc2ccc(Cl)cc2)C1 (stereo not given)	x	22%	x	8.9µM*	-33%	u
CCOC(=O)c1c(-c2ccc(-c3ccccc3)cc2)csc1NC(=O)CCN1CCOCC1	-7	-14%	-9	u	u	-32%
O=C(Nc1ccc2c(c1)OCO2)c1ccccn1	-9	u	-2	1.6µM*	4.5µM*	u
CCOc1cc(/C=C2/C(=O)ON=C2C)ccc1OCc1ccccc1	4	24%	10	x	-1%	-38%
COc1cc2c(cc1OC)C1(Nc3c-2c(Cc2ccccc2)nn3-c2ccccc2)C(=O)Nc2ccccc21 (stereo not given)	-11	-27%	-8	40µM*	u	50µM*
CCCCOc1ccc(C(=O)Nc2cc(-c3cn4cccnc4n3)ccc2OC)cc1	x	17%[57 µM]	x	12%[59 µM]	-11%	-2%
COc1ccc(NC2=C(c3ccc(OC)cc3)C(=O)c3ccccc32)cc1	u	-3%	-27	-10%[59 µM]	-23%	-29%
Cn1cc(CC(=O)NCCCN2CCCC2)c2ccccc21	-1	33%	0	56µM*	-33%	-29%
O=C(O)CC1C(=O)NCCN1CCCc1ccccc1 (stereo not given)	5	25%	0	28µM*	-20%	1%
CCOc1ccccc1N1CC(C(=O)N2CCc3ccccc3C2)CC1=O (stereo not given)	4	-9%	-12	29%[12.7 µM]	28µM*	-8%
CC(=O)c1cc(NC(=O)c2ccccc2)c(=O)oc1C	-18	u	-4	32µM*	-33%	-21%
Cc1c(C(=O)O)c(O)cc2c1C(=O)c1c(O)c([C@@H]3O[C@H](CO)[C@@H](O)[C@H](O)[C@H]3O)c(O)c(O)c1C2=O	-2	u	u	x	25µM*	x
COc1ccccc1NC(=O)CSc1nnc2c(n1)[nH]c1ccccc12	x	3%	x	3%[59 µM]	-3%	-12%
COc1ccccc1CN1CC(C(=O)NCCCc2ccc(F)cc2)CCC1=O (stereo not given)	0	30%	9	42%[59 µM]	-12%	-1%
CCOC(=O)c1nnn(C(CC)C(=O)Nc2c(C)cccc2C)c1C(=O)OCC (stereo not given)	x	27%	x	-3%[59 µM]	-2%	-7%
O=C(Cc1ccccc1)NCC1COc2ccccc2O1 (stereo not given)	97	61%	0	x	-3%	x
COc1ccc(C(=O)N2CCC[C@@]3(CCN(Cc4cc(C(F)(F)F)cc(C(F)(F)F)c4)C3)C2)cc1	x	x	x	-8%[12.7 µM]	x	x
Cc1ccc(C2/C(=C(\O)c3cnn(-c4ccccc4)c3C)C(=O)C(=O)N2CCN(C)C)o1 (stereo not given)	1	53%	-1	-32%[59 µM]	-9%[11.4 µM]	-24%
O=C(NCCCn1ccnc1)C(=O)NCC1OCCN1S(=O)(=O)c1ccc(F)cc1 (stereo not given)	-73*	28%	-77*	19%	56µM*	6.3µM*
CN1C(=O)/C(=C/c2ccccc2OCc2ccccc2)NC1=S	-10	5%	-11	u	-22%	u
Cc1cccc(NC(=O)CCn2cnc3ccccc3c2=O)c1	x	-7%[57 µM]	x	-10%[59 µM]	-19%	u
COc1ccc(Cn2nnnc2C(c2cc3ccc(OC)cc3[nH]c2=O)N2CCCCCC2)cc1 (stereo not given)	-19	29%	-3	8.9µM*	-28%	9%
SMILES	CtBP-E1A inh	HP1b chromo inh	Six1-Eya2 inh	G9a inh	JMJD2A Tudor inh	BAZ2B block
O=S(=O)(c1cccs1)N1CCN(c2ccccc2)CC1	3	2%	0	12%	-7%	0%
O=C(NCC1CCCO1)c1cc(S(=O)(=O)N2CCCCC2)ccc1Cl (stereo not given)	x	35%	8	8%[12.7 µM]	-8%	56µM*
CC(=O)N1CCC(=NNc2ccnc3cc(Cl)ccc23)CC1	0	42%	-4	28µM*	-14%	u
Cn1cc(S(=O)(=O)N2CCCCC2)cc1C(=O)N1CCN(c2ccc(F)cc2)CC1	x	15%[57 µM]	x	3%[59 µM]	-29%	-9%
CC12CCC(=O)N1C(C(=O)Nc1nc3ccc(S(C)(=O)=O)cc3s1)CS2 (stereo not given)	4	26%	12	u	-10%	-10%
COC(=O)c1cc2c(cc1N)OCCO2	-16	21%	-2	56µM*	-22%	u
Cc1ccc(NC(=O)CN(C)C(=O)c2ccc(Cl)c([N+](=O)[O-])c2)cc1	3	9%	1	22µM*	-18%	1%
S=c1[nH]nc(CCc2nc3ccccc3[nH]2)n1-c1cccc(Cl)c1	-11	20%	11	-1%[0.501 µM]	45µM*	-8%
Cc1cccc2c1c(N=NC(N)=S)c(O)n2C1OC(CO)C(O)C(O)C1O (stereo not given)	8	29%	1	35µM*	-2%	0%
COCC(=O)N(Cc1ccco1)c1nnc(C2CCOC2)s1 (stereo not given)	3	37%	2	79µM*	-1%	13%
Cc1nn(C(C)C(=O)NCCCN2CCCCCC2)c(=O)c2cc3sccc3n12 (stereo not given)	-5	25%	-1	x	-27%	-7%
COc1ccc(NCc2nnc(SCc3ccc(Cl)cc3)n2-c2ccccc2)cc1	-27	u	u	u	45µM*	22µM*
CCN(c1ccccc1)S(=O)(=O)c1ccc(OC)c(NC(=O)c2ccco2)c1	1	x	-28	x	x	x
Cc1ccccc1OCC(=O)NNC(=S)NC(=O)c1ccccc1[N+](=O)[O-]	-4	-5%	2	-11%[59 µM]	5%	1%
CCCCNC(=O)c1cc2cc(OC)ccc2[nH]1	x	37%	1	-13%	-19%	-3%
Cc1cc(=O)[nH]c(SCc2nnc(-c3ccccc3)o2)n1	3	31%	-4	7.9µM*	-4%	2%

Screens deposited in PubChem by National Center for Advancing Translational Sciences (NCATS).
